Experimental data as given in PubChem BioAssay AID1159580 (chemical genetic matrix, 2015).
Out of some 5,500 compounds screened, about 2,000 (36%) were called active. Not shown: some 18% with an inconclusive outcome. Cut-off read from the data, not from the text of the source: active = normalized growth mostly below about 0.91 (no sharp cut-off); inconclusive = no clear call, values can overlap the other calls; inactive = mostly above about 0.92. The list shows a part of the results.

Assay: chemical genetic growth profiling, strain panel (AID 1159580);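 note: tested at 20 µM; growth read once vehicle control cultures reached saturation at 30 °C; 1 = growth at the plate median or of vehicle wells; lower values mean less growth of the strain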
Settings: S. cerevisiae deletion strains, growth OD

Measured: normalized growth

CC(=O)Oc1c(C)cccc1C(=O)O
inactive: locus YAL013W, strain DEP1, hits give low values 1.01 | locus YAL021C, strain ccr4, hits give low values 0.989 | locus YAL026C, strain drs2, hits give low values 1.01 | locus YAL030W, strain snc1, hits give low values 0.992 | locus YBL061C, strain skt5, hits give low values 1.01 | locus YBR009C, strain hhf1, hits give low values 1.01 | locus YBR021W, strain FUR4, hits give low values 0.989 | locus YBR023C, strain chs3, hits give low values 1 | locus YBR171W, strain sec66, hits give low values 1.02 | locus YBR229C, strain ROT2, hits give low values 0.988 | locus YBR231C, strain swc5, hits give low values 1.02 | locus YBR279W, strain paf1, hits give low values 1.01 | locus YCL011C, strain gbp2, hits give low values 1.01 | locus YCL016C, strain dcc1, hits give low values 0.998 | locus YCL029C, strain bik1, hits give low values 1.01 | locus YCL061C, strain MRC1, hits give low values 1.01 | locus YCL069W, strain vba3, hits give low values 1.01 | locus YCR088W, strain abp1, hits give low values 1.02 | locus YDL005C, strain med2, hits give low values 1.02 | locus YDL035C, strain GPR1, hits give low values 1.01 | locus YDL040C, strain nat1, hits give low values 1 | locus YDL074C, strain BRE1, hits give low values 1 | locus YDL101C, strain DUN1, hits give low values 1.01 | locus YDL134C, strain PPH21, hits give low values 1.01 | locus YDL185W, strain tfp1, hits give low values 0.999 | locus YDL192W, strain arf1, hits give low values 1.02 | locus YDR001C, strain nth1, hits give low values 1.01 | locus YDR069C, strain doa4, hits give low values 1.01 | locus YDR101C, strain arx1, hits give low values 1.02 | locus YDR137W, strain rgp1, hits give low values 0.985 | locus YDR150W, strain NUM1, hits give low values 1.01 | locus YDR159W, strain sac3, hits give low values 0.981 | locus YDR162C, strain NBP2, hits give low values 1 | locus YDR195W, strain ref2 0.994 | locus YDR297W, strain sur2, hits give low values 0.987 | locus YDR318W, strain mcm21, hits give low values 1.02 | locus YDR334W, strain swr1, hits give low values 1.01 | locus YDR335W, strain msn5, hits give low values 0.989 | locus YDR388W, hits give low values 1.01 | locus YDR392W, strain spt3, hits give low values 0.957 | locus YDR502C, strain sam2, hits give low values 1.02 | locus YEL003W, strain gim4, hits give low values 1.03 | locus YEL037C, strain rad23, hits give low values 1.02 | locus YEL061C, strain CIN8 (second series), hits give low values 1.01 | locus YEL061C, strain CIN8, hits give low values 0.995 | locus YER015W, strain faa2, hits give low values 1.01 | locus YER016W, strain bim1, hits give low values 0.984 | locus YER110C, hits give low values 1.02 | locus YER111C, strain swi4, hits give low values 1.02 | locus YER155C, strain BEM2 (second series), hits give low values 1.01 | locus YER155C, strain BEM2, hits give low values 1.01 | locus YER167W, strain BCK2, hits give low values 1.01 | locus YFR010W, strain ubp6, hits give low values 1.02 | locus YGL078C, strain dbp3, hits give low values 1.01 | locus YGL086W, strain mad1, hits give low values 1.01 | locus YGL167C, strain pmr1, hits give low values 1.01 | locus YGL173C, strain kem1, hits give low values 1.02 | locus YGL227W, strain vid30, hits give low values 1.01 | locus YGL240W, strain doc1, hits give low values 0.971 | locus YGL248W, strain PDE1, hits give low values 1.01 | locus YGL253W, strain hxk2, hits give low values 1.01 | locus YGR078C, strain PAC10, hits give low values 1 | locus YGR135W, strain pre9, hits give low values 1 | locus YGR229C, strain SMI1, hits give low values 1.02 | locus YGR252W, strain gcn5, hits give low values 1 | locus YHR013C, strain ard1, hits give low values 1.01 | locus YHR027C, strain rpn1, hits give low values 0.991 | locus YHR030C, strain SLT2, hits give low values 1.01 | locus YHR079C, strain IRE1 (second series), hits give low values 1 | locus YHR094C, strain hxt1, hits give low values 1.01 | locus YHR129C, strain ARP1, hits give low values 1.01 | locus YHR142W, strain chs7, hits give low values 1.02 | locus YHR200W, strain rpn10, hits give low values 1.02 | locus YIL066C, strain RNR3, hits give low values 1.01 | locus YIL073C, strain SPO22, hits give low values 1.05 | locus YIL125W, strain kgd1, hits give low values 1.01 | locus YIR030C, strain dcg1, hits give low values 1.01 | locus YJL092W, strain hpr5, hits give low values 1.01 | locus YJL095W, strain BCK1 (second series), hits give low values 0.977 | locus YJL095W, strain BCK1, hits give low values 1.01 | locus YJL115W, strain asf1, hits give low values 1.02 | locus YJL129C, strain trk1, hits give low values 1.04 | locus YJL134W, strain LCB3, hits give low values 1.01 | locus YJL154C, strain vps35, hits give low values 1 | locus YJL164C, strain tpk1, hits give low values 0.997 | locus YJL166W, strain qcr8, hits give low values 1 | locus YJL168C, strain set2, hits give low values 1.01 | locus YJL187C, strain SWE1 (second series), hits give low values 1.01 | locus YJL187C, strain SWE1, hits give low values 0.983
